Shown are actives, neighbours in structure and some others; about 2.3% of the full set was active somewhere.
TGFb SMAD3 inh: qHTS for Inhibitors of TGF-b; HepG2 CAGA-GFP TGF-b/SMAD3 reporter, GFP fluorescence, 18 h; TGF-beta stimulated, 500 pg/mL final; Potency, µM (top dose mostly 46.1 µM), hits mostly inhibitors; 410,000 compounds, 1.2% hits; AID 588855, 2011; note: nearly all actives have a fitted effect of over 65% in size
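Smad-responsive CAGA-GFP expression was quantified in HEPG2 cells exposed to compounds and 500 pg/mL final TGF-beta for 18 h at 37 degrees C; unstimulated wells defined full inhibition.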
ATXN2 expr inh: Primary qHTS for Inhibitors of ATXN expression; AID 1745845, 2022; HEK-293 ATXN2-luciferase reporter, luminescence, 24 h; Potency, µM (highest dose often 57 µM), most hits filed as inhibitors; 360,000 compounds, 0.72% hits; note: nearly all actives have a fitted effect of over 55% in size
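ATXN2-luciferase reporter cells (luciferase flanked by upstream and downstream ATXN2 gene portions) were treated 24 h at 37 °C with compounds at up to 57 uM. SteadyGlo luminescence gave expression; GF-AFC fluorescence gave viability.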
S2 tox: Viability Counterscreen for Primary qHTS for Inhibitors of ATXN expression; AID 651635, 2014; Potency, µM (doses to about 56.7 µM), actives largely listed as cytotoxic; 400,000 compounds, 0.49% hits; S2 cells (HEK-293 line with an ATXN2-luciferase reporter) viability, CellTiter-Fluor protease fluorescence, 24 h; note: nearly all actives have a fitted effect of over 40% in size
HepG2 viability: qHTS for Inhibitors of TGF-b: Cytotox Counterscreen; HepG2 CAGA-GFP viability, ATP luminescence, 18 h; Potency, µM (doses to about 46.1 µM), usual class: cytotoxic; 410,000 compounds, 0.76% hits
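CellTiter-Glo luminescence gave cytotoxicity after 18 hours at 37 degrees C. The cells were HepG2 CAGA-GFP in 1% FBS DMEM, stimulated with 500 pg/mL TGF-beta after compound addition. %Activity was normalised to no-cell wells (complete cell-killing) and DMSO (no toxicity), and curves were fitted and classified.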
Numbers stand for hits; - = inactive; ? = inconclusive; . = not tested or not shown; ! = a repeat was not active; [ ] = another dose, or the depositor's remark. Calls come from the whole dose curve; as a rule, active = well fitted curve in the direction sought with a large enough effect; inconclusive = small, poorly fitted or top-dose-only effect, or another doubt; inactive = no such curve, though single readings can be large; an effect the other way counts as inactive or inconclusive.

SMILES	TGFb SMAD3 inh	ATXN2 expr inh	S2 tox	HepG2 viability
Cc1c(CN(C)C)c2c(n1Cc1ccccc1)C(=O)c1ccc(Br)cc1-2	?	?	?	18µM
COc1ccc(OCC(=O)Nc2c(C(=O)N(CCN(C)C)Cc3ccco3)oc3ccccc23)cc1	22.4µM	-	-	-
Cc1oc2c(c(=O)c1C)C(=O)CC(c1ccccc1)C2 (centres undefined)	-	-	-	-
Cc1ccc(NC(=O)c2cc3c([nH]c2=O)CC(C)(C)CC3=O)cc1	?	.	.	-
O=C(CSC1CS(=O)(=O)c2cc([N+](=O)[O-])ccc21)NNC(=O)c1ccc(Cl)cc1 (centres undefined)	12.6µM	-	-	-
Cc1cc(/C=C2\C=Cc3ccccc32)cc(C)c1N	?	.	.	-
CC1CN(CCC(=O)N2CCCC(C(=O)c3nccn3C)C2)Cc2cc(Cl)ccc2O1 (centres undefined)	.	.	-	.
Cc1[nH]c(C=C2C(=O)Nc3ccccc32)c(C)c1CCC(=O)O	.	1.09µM	.	.
O=C(N/N=C/c1cccs1)c1cncc(Br)c1	-	-[11.3 µM]	-	-
CCOCCn1c(C2CCN(CCc3ccc(C(C)(C)C(=O)O)cc3)CC2)nc2ccccc21	.	-	-	.
CCC(=O)Nc1ccc(C(=O)Cn2ncc(Cl)c(Cl)c2=O)cc1	?	.	25µM	-
COc1ccc(N(Cc2cccs2)C(=O)COc2cc(C)c(Cl)c(C)c2)cc1	16µM	.	.	-
CN(C)CC/C=C1/c2ccc(F)cc2Sc2ccc(Cl)cc21	?	?	?	16µM
C/C(=N/Nc1ccnc2cc(Cl)ccc12)c1ccc(N)cc1	?	-	25µM	-
O=c1c2cc(F)ccc2sn1-c1ccccc1Cl	?	?	22µM	-
CC(C)(C)c1nnc(NC(=O)C2CCN(C(=O)c3ccccc3)CC2)s1	-	.	.	-
Cc1ccc2[nH]c(=O)c3cc(C(=O)NCCCN4CCC(C)CC4)sc3c2c1	-	28.2µM	20µM	-
Cc1cc(C)c2c(ccc3ccccc32)n1	-	-	?	-
CCc1cc2c(cc1N1CCC(N3CCOCC3)CC1)C(C)(C)c1[nH]c3cc(C#N)ccc3c1C2=O	.	-	.	.
O=C(c1ccco1)N1CCN(c2c(-c3ccccc3)c3cc(Cl)ccc3[nH]c2=O)CC1	?	?	.	18µM
CSc1ncccc1C(=O)NCC1Cc2cc(F)cc(-c3cncnc3)c2O1 (centres undefined)	.	.	-	.
Cc1onc(-c2c(F)cccc2Cl)c1C(=O)Nc1nccs1	-	-	-	-
Cc1ccccc1NC1=C/C(=N\S(=O)(=O)c2ccc(C(=O)O)cc2)c2ccccc2C1=O	?	8.91µM	10µM	17.8µM
NC(=O)c1ccc(I)c([N+](=O)[O-])c1	.	-	.	.
CN(C)CCn1cnc2c(c1=N)C(c1ccccc1)c1ccc3ccccc3c1O2 (centres undefined)	18µM	?	.	-
SMILES	TGFb SMAD3 inh	ATXN2 expr inh	S2 tox	HepG2 viability
Cc1ccc2nc(/C=C/c3ccc(N(C)C)cc3)ccc2c1	-	.	.	-
Cc1ccccc1NC(=O)COC(=O)c1ccccc1OCC(=O)Nc1ccc(Br)cc1	-	.	.	-
COc1cc(-c2noc(C)c2C#Cc2ccccn2)cc(OC)c1OC	?	-	?	-
COCCOC(=O)c1c(C)oc2ccc(NS(=O)(=O)c3ccc(F)cc3)cc12	?	.	-	-
C=C1C(=O)C2=CC1CCC(=O)C1(C)CCC(OC(C)=O)C(C)(C)C1CC2O (centres undefined)	2.8µM	?	.	-
COc1ccc(N2CCN(CC(=O)Nc3ncc(C)s3)CC2)cc1	-	.	?	-
Cc1c(Cl)ccc2sc(N3CCN(C(=O)C4CC4)CC3)nc12	18µM	-	?	-
O=C(c1nc(-c2ccc(Cl)cc2)n2c1CCCCC2)N1CCN(c2ccccc2)CC1	-	-	-	-
Cc1ccc2nc3c(c(Nc4ccccc4)c2c1)CCC3	13µM	-	-	-
Fc1ccc(C(c2ccc(F)cc2)N2CCN(C/C=C/c3ccccc3)CC2)cc1	?	-	?	6.3µM
CCCCOC(=O)c1c(C)oc2ccc(NS(=O)(=O)c3ccc(F)cc3C)cc12	14µM	?	?	-
Cc1ccc(-c2cc(-c3ccccc3)no2)c(O)c1	-	-	-	-
Cc1cc(C)n(-c2ccc(C(=O)Nc3cccc(S(=O)(=O)N(C)C)c3)cc2)n1	?	-	-	-
COc1ccc(OC)c(-c2ccnc(-n3ncc(C(=O)NC(C)(C)CO)c3C3CC3)n2)c1	.	.	-	.
COc1cccc(NC(=O)c2ccc3c(c2)OCCO3)c1	-	?	-	14µM
C=CCN1C[C@H](C(=O)N(CCCN(C)C)C(=O)NCC)C[C@@H]2c3cccc4[nH]cc(c34)C[C@H]21	.	-	?	.
COc1ccccc1-c1noc(CCCC(=O)Nc2cccc(C(F)(F)F)c2)n1	13µM	?	?	-
COc1ccc2c(Sc3ccc(Cl)cc3)c(C(=O)N3CCC(C)CC3)[nH]c2c1	11.2µM	?	?	-
COc1ccc2c(c1)CC(N1CCN(C)CC1)c1cc(OC)ccc1S2 (centres undefined)	?	28µM	?	16µM
Cc1ncc2c(c1CNS(=O)(=O)c1cccs1)CCN(C(=O)/C=C/c1cc(F)cc(F)c1)C2	.	.	-	.
O=S(=O)(CCSc1nc2ccccc2s1)c1nc2ccccc2s1	?	?	16µM	-
CCOc1ccc(C(=O)Nc2cccc(NC(=O)c3ccc(Cl)cc3Cl)c2)cc1	11µM	.	.	-
COc1ccc(NC(=O)/C(Cl)=C(/Cl)S(=O)(=O)Cc2ccc(C)cc2)cn1	?	7.1µM	8.9µM	5.6µM
COC(=O)c1cc2c(ccn2-c2ccc(F)cc2)n1Cc1ccc(OC)cc1	-	-	-	-
COc1ccc(CNCCC(c2ccc3c(c2)OCO3)c2ccccc2OC)cc1 (centres undefined)	?	?	.	10µM
SMILES	TGFb SMAD3 inh	ATXN2 expr inh	S2 tox	HepG2 viability
O=C(CN1c2ccccc2Sc2ccccc21)NNC(=O)Nc1ccc(Cl)cc1	?	-	-	-
COc1ccc(Nc2nc(N3CCCC3)c3ccccc3n2)cc1	?	28µM	?	-
Cc1ccccc1NC(=O)/C=C/c1ccc([N+](=O)[O-])s1	7.1µM	10µM	10µM	7.9µM
COc1ccc(Cl)cc1NC(=O)c1nnn(CC(=O)Nc2ccc(OC)c(OC)c2)c1N	-	.	-	-
O=C(Nc1cccc2c1CCCC2)c1cc([N+](=O)[O-])ccc1Cl	?	25µM	-	-
COc1ccc(C)cc1Nc1n[n+](-c2ccccc2)c(-c2c(Cl)cccc2Cl)s1	?	-	11µM	13µM
O=C(O)/C=C/c1ccc2ccccc2c1	-	.	.	-
CCCN(CCC)c1nc(N)nc(C#N)n1	-	.	.	-
Cc1ccc(NC2=C/C(=N/S(=O)(=O)c3cccs3)c3ccccc3C2=O)cc1C	-	-	-	-
CC[C@H](C=C[C@@H](C)[C@H]1CC[C@H]2[C@@H]3CC=C4C[C@@H](O)CC[C@]4(C)[C@@H]3CC[C@]12C)C(C)C	.	-	.	.
O=CNc1cc(-c2ccccc2Oc2ccccc2)cn2c(-c3ccc(F)cc3)cnc12	?	?	-	-
O=C[C@H](O)[C@@H](O)[C@H](O)[C@H](O)CO	.	.	-	.
Cc1c(C(=O)NCC(C)(C)CN(C)C)cnn1-c1nccc(-c2ccccc2F)n1	.	.	-	.
O=C(C[n+]1cccc2cccc(O)c21)c1ccc(Cl)cc1	-	.	.	-
